Where “and” joins values, the source holds several entries; their conditions need not be identical. Identical values can stand only once. Inconclusive results are not listed. A structure can be active in one record and inactive in another. Calls of active or inactive are those of the source. How the source made its calls, unless noted: active means hit-call score of the fitted dose curve at least 0.9, where 1 is the maximum; inactive means score below 0.9.
Key:
[1] = target: human Peroxisome Proliferator-activated Receptor alpha (PPARa), PPARA (gene 5465) (UniProt Q07869); assay: ATG_PPARa_TRANS: Attagene TRANS-FACTORIAL HepG2 Assay for human Peroxisome Proliferator-activated Receptor alpha (PPARa) (AID 2283001; active means hit-call score of the fitted dose curve at least 0.9, where 1 is the maximum;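 on AC50: potency for gain of reporter signal over DMSO so agonist or activator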)
Sequence of human Peroxisome Proliferator-activated Receptor alpha (PPARa), PPARA (gene 5465) (Q07869 whole entry, looked up, the tested form may be a part): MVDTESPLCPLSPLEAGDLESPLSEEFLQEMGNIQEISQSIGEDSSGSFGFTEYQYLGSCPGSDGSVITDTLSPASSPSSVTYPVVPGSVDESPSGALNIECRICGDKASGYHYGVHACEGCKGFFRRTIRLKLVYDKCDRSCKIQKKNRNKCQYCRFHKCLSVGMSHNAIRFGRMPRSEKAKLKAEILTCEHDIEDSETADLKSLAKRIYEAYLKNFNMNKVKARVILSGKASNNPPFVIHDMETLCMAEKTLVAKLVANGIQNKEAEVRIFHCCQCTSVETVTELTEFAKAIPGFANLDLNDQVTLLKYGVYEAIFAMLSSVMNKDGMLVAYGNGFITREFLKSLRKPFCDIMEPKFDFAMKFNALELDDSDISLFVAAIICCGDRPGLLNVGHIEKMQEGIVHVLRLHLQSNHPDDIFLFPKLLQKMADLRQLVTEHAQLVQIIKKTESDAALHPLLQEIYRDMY
Method in brief: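 Reporter transcripts from GAL4-UAS units in transfected HepG2 were quantified 24 h after dosing. Detection used reverse transcription, PCR, fluorescent primer extension and capillary electrophoresis, with DMSO as baseline.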

[2] = target: human Peroxisome Proliferator-activated Receptor delta (PPARd), PPARD (gene 5467) (UniProt Q03181); assay: ATG_PPARd_TRANS: Attagene TRANS-FACTORIAL HepG2 Assay for human Peroxisome Proliferator-activated Receptor delta (PPARd) (AID 2283002; active means hit-call score of the fitted dose curve at least 0.9, where 1 is the maximum)
Sequence of human Peroxisome Proliferator-activated Receptor delta (PPARd), PPARD (gene 5467) (Q03181 whole entry, looked up, the tested form may be a part): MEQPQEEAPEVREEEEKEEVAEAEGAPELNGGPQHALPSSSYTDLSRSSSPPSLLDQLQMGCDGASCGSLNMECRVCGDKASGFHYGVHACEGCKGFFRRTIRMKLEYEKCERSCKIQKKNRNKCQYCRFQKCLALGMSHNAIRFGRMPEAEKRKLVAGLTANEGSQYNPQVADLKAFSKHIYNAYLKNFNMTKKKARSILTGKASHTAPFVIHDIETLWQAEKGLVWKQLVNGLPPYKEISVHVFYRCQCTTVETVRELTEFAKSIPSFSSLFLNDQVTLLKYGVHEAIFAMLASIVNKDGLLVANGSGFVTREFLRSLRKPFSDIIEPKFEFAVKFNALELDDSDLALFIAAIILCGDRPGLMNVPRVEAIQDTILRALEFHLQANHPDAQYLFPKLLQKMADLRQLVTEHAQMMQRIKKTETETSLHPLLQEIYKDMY
Method in brief: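 Read-out is induced reporter mRNA, quantified by RT-PCR with fluorescent labelling and capillary electrophoresis after 24 h dosing. Cells are HepG2 transiently carrying multiple GAL4-UAS reporter units driven by exogenous NR-GAL4 chimeras; DMSO serves as baseline.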

[3] = read-out: Intercellular Adhesion Molecule 1 (ICAM1), ICAM1 (gene 3383); assay: BSK_3C_ICAM1: BioMAP Diversity Plus: 3C Assay for Intercellular Adhesion Molecule 1 (ICAM1) Biomarker Activity (AID 2283003); conditions: primary human endothelial cells (HUVEC); actives raise or lower the signal
Method in brief: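 Human vascular endothelial primary cells, 3C conditions, 24 h treatment. ICAM-1 by ELISA.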

[4] = BSK_3C_Proliferation: Cell Proliferation Assessment in the BioMAP Diversity Plus: 3C Assay (AID 2283006); conditions: primary human endothelial cells (HUVEC);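 on AC50: potency may reflect either rise or fall in cell number versus DMSO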
Method in brief: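 Proliferation of human vascular endothelial primary cells after 48 h dosing, quantified as SRB-stained protein at 560 nm relative to DMSO.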

[5] = target: Peroxisome proliferator-activated receptor gamma (Homo sapiens) (UniProt P37231); assay: ATG_PPARg_TRANS: Attagene TRANS-FACTORIAL HepG2 Assay for human Peroxisome Proliferator-activated Receptor-gamma (PPARg) (AID 2283007; active means hit-call score of the fitted dose curve at least 0.9, where 1 is the maximum)
Sequence of Peroxisome proliferator-activated receptor gamma (Homo sapiens) (P37231 whole entry, looked up, the tested form may be a part): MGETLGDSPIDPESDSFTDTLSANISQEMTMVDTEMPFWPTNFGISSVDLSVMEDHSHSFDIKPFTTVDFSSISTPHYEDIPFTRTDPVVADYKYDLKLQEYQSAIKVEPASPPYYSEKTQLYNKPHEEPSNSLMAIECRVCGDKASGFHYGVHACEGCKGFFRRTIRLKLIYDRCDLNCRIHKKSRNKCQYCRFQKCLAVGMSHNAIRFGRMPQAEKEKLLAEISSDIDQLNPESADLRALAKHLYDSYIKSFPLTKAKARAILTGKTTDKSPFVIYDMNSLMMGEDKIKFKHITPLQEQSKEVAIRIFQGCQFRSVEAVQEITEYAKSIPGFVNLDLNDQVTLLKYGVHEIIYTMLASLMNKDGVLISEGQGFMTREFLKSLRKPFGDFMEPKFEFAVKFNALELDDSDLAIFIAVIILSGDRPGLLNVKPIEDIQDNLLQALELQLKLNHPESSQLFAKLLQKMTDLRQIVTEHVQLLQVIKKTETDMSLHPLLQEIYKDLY
Method in brief: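 Endpoint reflects upward reporter mRNA change versus DMSO controls. Setup: transiently transfected HepG2, GAL4-UAS reporters driven by chimeric NR-Gal4, 24 h incubation, RT-PCR with capillary electrophoresis read-out.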

[6] = target: Nuclear receptor subfamily 1 group I member 2 (Homo sapiens) (UniProt O75469); assay: ATG_PXR_TRANS: Attagene TRANS-FACTORIAL HepG2 Assay for human Pregnane X Receptor (PXR) (AID 2283008; active means hit-call score of the fitted dose curve at least 0.9, where 1 is the maximum)
Sequence of Nuclear receptor subfamily 1 group I member 2 (Homo sapiens) (O75469 whole entry, looked up, the tested form may be a part): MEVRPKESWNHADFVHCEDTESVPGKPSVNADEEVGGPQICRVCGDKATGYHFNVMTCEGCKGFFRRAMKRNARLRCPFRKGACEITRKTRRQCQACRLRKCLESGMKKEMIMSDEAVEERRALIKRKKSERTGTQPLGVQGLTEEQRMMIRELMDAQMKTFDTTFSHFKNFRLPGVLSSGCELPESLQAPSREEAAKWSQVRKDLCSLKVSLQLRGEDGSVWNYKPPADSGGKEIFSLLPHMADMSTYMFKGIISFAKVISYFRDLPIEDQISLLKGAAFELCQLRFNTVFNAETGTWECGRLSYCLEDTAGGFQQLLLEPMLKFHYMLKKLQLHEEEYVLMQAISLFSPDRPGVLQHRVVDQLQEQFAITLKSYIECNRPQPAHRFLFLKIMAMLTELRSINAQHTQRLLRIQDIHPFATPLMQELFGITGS
Method in brief: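 HepG2 cells transiently transfected with GAL4-UAS reporter units and PXR-Gal4 chimera, exposed 24 h. Reporter mRNA quantified by RT-PCR, fluorescent labelling, HpaI digestion and capillary electrophoresis; gain of signal vs DMSO.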

[7] = target: human RAR-related Orphan Receptor beta (RORb), RORB (gene 6096) (UniProt Q92753); assay: ATG_RORb_TRANS: Attagene TRANS-FACTORIAL HepG2 Assay for human RAR-related Orphan Receptor beta (RORb) (AID 2283010; active means hit-call score of the fitted dose curve at least 0.9, where 1 is the maximum)
Sequence of human RAR-related Orphan Receptor beta (RORb), RORB (gene 6096) (Q92753 whole entry, looked up, the tested form may be a part): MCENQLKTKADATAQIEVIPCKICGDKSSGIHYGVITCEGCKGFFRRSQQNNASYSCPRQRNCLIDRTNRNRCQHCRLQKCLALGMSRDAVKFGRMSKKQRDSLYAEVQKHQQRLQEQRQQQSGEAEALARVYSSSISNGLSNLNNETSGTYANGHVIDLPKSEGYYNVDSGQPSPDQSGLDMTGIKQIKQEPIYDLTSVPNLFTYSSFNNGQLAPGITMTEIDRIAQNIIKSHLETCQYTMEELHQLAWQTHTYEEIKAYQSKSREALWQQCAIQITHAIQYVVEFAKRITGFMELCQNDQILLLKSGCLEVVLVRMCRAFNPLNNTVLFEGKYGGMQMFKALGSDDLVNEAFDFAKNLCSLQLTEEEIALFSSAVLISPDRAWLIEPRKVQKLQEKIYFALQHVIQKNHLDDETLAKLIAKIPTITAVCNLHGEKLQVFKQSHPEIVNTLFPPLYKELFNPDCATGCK
Method in brief: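 In this TRANS-format test, human HepG2 cells express chimeric NR-Gal4 fusion proteins driving GAL4-UAS reporters. After 24 h dosing, reporter transcripts are measured by fluorescent RT-PCR/capillary electrophoresis, with DMSO as negative control.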

[8] = target: human RAR-related Orphan Receptor gamma (RORg), RORC (gene 6097) (UniProt P51449); assay: ATG_RORg_TRANS: Attagene TRANS-FACTORIAL HepG2 Assay for human RAR-related Orphan Receptor gamma (RORg) (AID 2283011; active means hit-call score of the fitted dose curve at least 0.9, where 1 is the maximum)
Sequence of human RAR-related Orphan Receptor gamma (RORg), RORC (gene 6097) (P51449 whole entry, looked up, the tested form may be a part): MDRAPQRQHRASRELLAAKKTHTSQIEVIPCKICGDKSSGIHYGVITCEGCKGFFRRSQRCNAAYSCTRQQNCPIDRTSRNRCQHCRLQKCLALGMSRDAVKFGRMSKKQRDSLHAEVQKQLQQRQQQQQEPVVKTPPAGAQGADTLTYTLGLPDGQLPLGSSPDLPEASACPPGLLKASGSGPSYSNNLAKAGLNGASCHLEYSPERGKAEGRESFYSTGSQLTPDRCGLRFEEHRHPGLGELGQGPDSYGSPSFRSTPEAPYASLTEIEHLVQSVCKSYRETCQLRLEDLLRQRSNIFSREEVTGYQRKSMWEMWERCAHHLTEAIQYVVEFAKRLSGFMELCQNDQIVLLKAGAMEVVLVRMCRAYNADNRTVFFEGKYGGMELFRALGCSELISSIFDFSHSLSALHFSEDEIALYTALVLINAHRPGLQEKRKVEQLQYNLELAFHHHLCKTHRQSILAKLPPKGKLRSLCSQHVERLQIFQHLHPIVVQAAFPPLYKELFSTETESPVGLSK
Method in brief: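 Reporter transcripts from a transfected RORg-GAL4 chimera in HepG2 cells were quantified 24 h after dosing by RT-PCR, 6-FAM labelling, HpaI digestion and capillary electrophoresis; increases over DMSO baseline were fitted.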

[9] = target: Retinoic acid receptor RXR-alpha (Homo sapiens) (UniProt P19793); assay: ATG_RXRa_TRANS: Attagene TRANS-FACTORIAL HepG2 Assay for human Retinoid X Receptor alpha (RXRa) (AID 2283012; active means hit-call score of the fitted dose curve at least 0.9, where 1 is the maximum)
Sequence of Retinoic acid receptor RXR-alpha (Homo sapiens) (P19793 whole entry, looked up, the tested form may be a part): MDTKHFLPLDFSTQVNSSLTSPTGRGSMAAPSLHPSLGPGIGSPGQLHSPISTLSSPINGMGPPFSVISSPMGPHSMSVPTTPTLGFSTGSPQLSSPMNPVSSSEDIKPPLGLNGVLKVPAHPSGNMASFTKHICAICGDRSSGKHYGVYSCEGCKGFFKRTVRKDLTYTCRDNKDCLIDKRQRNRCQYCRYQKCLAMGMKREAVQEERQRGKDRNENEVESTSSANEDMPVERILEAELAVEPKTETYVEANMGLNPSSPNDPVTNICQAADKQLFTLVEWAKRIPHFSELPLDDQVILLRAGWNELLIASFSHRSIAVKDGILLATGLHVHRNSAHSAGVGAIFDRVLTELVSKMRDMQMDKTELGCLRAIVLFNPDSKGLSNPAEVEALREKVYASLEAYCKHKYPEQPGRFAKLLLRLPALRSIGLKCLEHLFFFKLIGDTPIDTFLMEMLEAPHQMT
Method in brief: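 Cells (HepG2) carried transiently transfected GAL4-responsive reporter units. Following a 24 h chemical incubation, reporter mRNA induction was read via RT-PCR fragment analysis; DMSO served as negative control and baseline.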

[10] = read-out: E-selectin (Homo sapiens) (UniProt P16581); assay: BSK_3C_Eselectin: BioMAP Diversity Plus: 3C Assay for Eselectin Biomarker Activity (AID 2283015); conditions: primary human endothelial cells (HUVEC); actives raise or lower the signal
Method in brief: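 E-selectin ELISA readout, fitted bidirectionally relative to DMSO, taken 24 h post-dosing in HUVEC cultures of the 3C system. Overt cytotoxicity tracked with sulforhodamine B staining of parallel wells.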

[11] = read-out: Interleukin-1 alpha (IL1a), IL1A (gene 3552); assay: BSK_BE3C_IL1a: BioMAP Diversity Plus: BE3C Assay for Interleukin-1 alpha (IL1a) Biomarker Activity (AID 2283016); conditions: primary human bronchial epithelial cells; actives raise or lower the signal
Method in brief: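 Cultures of primary human bronchial epithelial cells receive test chemical. After 24 h, IL-1a is quantified by ELISA, while parallel wells are fixed in TCA and SRB-stained for total protein. Changes in either direction are fitted relative to DMSO.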

[12] = read-out: Monocyte Chemoattractant Protein-1 (MCP1), CCL2 (gene 6347); assay: BSK_3C_MCP1: BioMAP Diversity Plus: 3C Assay for Monocyte Chemoattractant Protein-1 (MCP1) Biomarker Activity (AID 2283017); conditions: primary human endothelial cells (HUVEC); actives raise or lower the signal
Method in brief: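 MCP-1 was measured by ELISA 24 h after dosing in primary HUVEC 3C cultures and fitted in both directions relative to DMSO; cytotoxicity was checked by SRB total-protein staining in parallel wells.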

[13] = read-out: Monocyte Chemoattractant Protein-1 (MCP1), CCL2 (gene 6347); assay: BSK_4H_MCP1: BioMAP Diversity Plus: 4H Assay for Monocyte Chemoattractant Protein-1 (MCP1) Biomarker Activity (AID 2283018); conditions: primary human endothelial cells (HUVEC); actives raise or lower the signal
Method in brief: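 Readout: MCP-1 ELISA on compound-treated HUVEC, sampled 24 h post-dosing. Baseline and negative control DMSO; bidirectional fit. Overt toxicity checked alongside by sulforhodamine B protein staining at time of biomarker measurement.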

[14] = read-out: Human Leukocyte Antigen - DR isotype (HLADR), HLA-DRA (gene 3122); assay: BSK_3C_HLADR: BioMAP Diversity Plus: 3C Assay for Human Leukocyte Antigen - DR isotype (HLADR) Biomarker Activity (AID 2283019); conditions: primary human endothelial cells (HUVEC); actives raise or lower the signal
Method in brief: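 Bidirectional fitting against DMSO was applied to the HLA-DR ELISA signal from human umbilical vein endothelial cells, 24 h post-dose. Cytotoxicity came from parallel SRB total-protein staining; 3C proliferation was counted by SRB at 48 h.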

[15] = BSK_4H_Eotaxin3: BioMAP Diversity Plus: 4H Assay for Eotaxin 3 Biomarker Activity (AID 2283000); conditions: primary human endothelial cells (HUVEC); actives raise or lower the signal
Method in brief: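 Human umbilical vein endothelial cells (BSK_4H system) dosed with test chemical; Eotaxin-3 (CCL26) measured by ELISA 24 h after dosing. Bidirectional curve fitting relative to DMSO negative control as baseline.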

[16] = target: human Retinoid X Receptor beta (RXRb), RXRB (gene 6257) (UniProt P28702); assay: ATG_RXRb_TRANS: Attagene TRANS-FACTORIAL HepG2 Assay for human Retinoid X Receptor beta (RXRb) (AID 2283013; active means hit-call score of the fitted dose curve at least 0.9, where 1 is the maximum)
Sequence of human Retinoid X Receptor beta (RXRb), RXRB (gene 6257) (P28702 whole entry, looked up): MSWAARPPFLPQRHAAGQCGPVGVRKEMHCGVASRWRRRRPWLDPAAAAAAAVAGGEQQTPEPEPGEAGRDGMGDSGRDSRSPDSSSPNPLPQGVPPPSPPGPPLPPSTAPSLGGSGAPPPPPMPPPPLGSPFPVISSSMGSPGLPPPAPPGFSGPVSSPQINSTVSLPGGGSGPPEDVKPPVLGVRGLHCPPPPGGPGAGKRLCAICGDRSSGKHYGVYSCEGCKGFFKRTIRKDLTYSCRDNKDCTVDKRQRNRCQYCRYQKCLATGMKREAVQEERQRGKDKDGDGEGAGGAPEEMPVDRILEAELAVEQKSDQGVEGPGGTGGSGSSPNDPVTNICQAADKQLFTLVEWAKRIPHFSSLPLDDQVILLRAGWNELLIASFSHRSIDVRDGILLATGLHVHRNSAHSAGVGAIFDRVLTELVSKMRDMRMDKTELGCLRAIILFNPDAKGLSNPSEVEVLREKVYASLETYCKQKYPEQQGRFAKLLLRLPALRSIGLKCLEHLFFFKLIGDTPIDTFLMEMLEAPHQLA
Method in brief: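 Multiplexed TRANS reporter assay in HepG2; 24 h dosing; reporter mRNA by RT-PCR/CE fluorescence; gain-of-signal relative to DMSO.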

[17] = target: human Retinoic Acid Receptor beta (RARb), RARB (gene 5915) (UniProt P10826); assay: ATG_RARb_TRANS: Attagene TRANS-FACTORIAL HepG2 Assay for human Retinoic Acid Receptor beta (AID 2283004; active means hit-call score of the fitted dose curve at least 0.9, where 1 is the maximum)
Sequence of human Retinoic Acid Receptor beta (RARb), RARB (gene 5915) (P10826 whole entry, looked up, the tested form may be a part): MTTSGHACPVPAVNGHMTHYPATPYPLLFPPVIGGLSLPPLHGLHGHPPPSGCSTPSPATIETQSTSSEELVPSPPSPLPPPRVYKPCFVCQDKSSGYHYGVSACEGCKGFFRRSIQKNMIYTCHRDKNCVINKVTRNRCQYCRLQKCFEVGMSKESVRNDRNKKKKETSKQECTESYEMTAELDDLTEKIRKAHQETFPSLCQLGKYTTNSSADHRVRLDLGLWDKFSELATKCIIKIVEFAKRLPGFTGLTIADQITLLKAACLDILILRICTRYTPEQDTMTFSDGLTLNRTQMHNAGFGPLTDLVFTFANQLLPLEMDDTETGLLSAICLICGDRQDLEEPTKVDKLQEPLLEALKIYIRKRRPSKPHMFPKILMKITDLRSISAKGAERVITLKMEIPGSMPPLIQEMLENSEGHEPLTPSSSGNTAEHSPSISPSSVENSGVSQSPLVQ
Method in brief: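 Induction of reporter mRNA from a chimeric RARb-Gal4 construct was measured by RT-PCR, FAM labelling, HpaI digestion and capillary electrophoresis. Measurements followed 24 h compound treatment of transiently transfected human HepG2 liver cells, with DMSO as baseline.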

[18] = target: Retinoic acid receptor alpha (Homo sapiens) (UniProt P10276); assay: ATG_RARa_TRANS: Attagene TRANS-FACTORIAL HepG2 Assay for human Retinoic Acid Receptor alpha (RARa) (AID 2283005; active means hit-call score of the fitted dose curve at least 0.9, where 1 is the maximum)
Method in brief: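 Reporter transcripts, measured by RT-PCR with fluorescent labeling and capillary electrophoresis after 24 h dosing, reflect activity of an exogenous human RARa–GAL4 fusion in transiently transfected HepG2. Fitted for increase relative to DMSO.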

[19] = target: human Retinoic Acid Receptor gamma (RARg), RARG (gene 5916) (UniProt P13631); assay: ATG_RARg_TRANS: Attagene TRANS-FACTORIAL HepG2 Assay for human Retinoic Acid Receptor gamma (RARg) (AID 2283009; active means hit-call score of the fitted dose curve at least 0.9, where 1 is the maximum)
Method in brief: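 HepG2, RARg-GAL4 TRANS system, 24 h exposure; reporter mRNA by RT-PCR + CE fluorescence; increase over DMSO.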

[20] = target: human Thyroid Receptor alpha (THRa1), THRA (gene 7067) (UniProt P10827); assay: ATG_THRa1_TRANS: Attagene TRANS-FACTORIAL HepG2 Assay for human Thyroid Receptor alpha (THRa1) (AID 2283014; active means hit-call score of the fitted dose curve at least 0.9, where 1 is the maximum)
Method in brief: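 Transcripts from GAL4-UAS-driven reporters, measured after 24 h compound exposure by RT-PCR plus capillary electrophoresis of 6-FAM-labeled fragments, were fitted for gain of signal relative to DMSO. Cells: transiently transfected HepG2 expressing NR-Gal4 chimeras.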

Measured: AC50

Sequence of E-selectin (Homo sapiens) (P16581 whole entry, looked up): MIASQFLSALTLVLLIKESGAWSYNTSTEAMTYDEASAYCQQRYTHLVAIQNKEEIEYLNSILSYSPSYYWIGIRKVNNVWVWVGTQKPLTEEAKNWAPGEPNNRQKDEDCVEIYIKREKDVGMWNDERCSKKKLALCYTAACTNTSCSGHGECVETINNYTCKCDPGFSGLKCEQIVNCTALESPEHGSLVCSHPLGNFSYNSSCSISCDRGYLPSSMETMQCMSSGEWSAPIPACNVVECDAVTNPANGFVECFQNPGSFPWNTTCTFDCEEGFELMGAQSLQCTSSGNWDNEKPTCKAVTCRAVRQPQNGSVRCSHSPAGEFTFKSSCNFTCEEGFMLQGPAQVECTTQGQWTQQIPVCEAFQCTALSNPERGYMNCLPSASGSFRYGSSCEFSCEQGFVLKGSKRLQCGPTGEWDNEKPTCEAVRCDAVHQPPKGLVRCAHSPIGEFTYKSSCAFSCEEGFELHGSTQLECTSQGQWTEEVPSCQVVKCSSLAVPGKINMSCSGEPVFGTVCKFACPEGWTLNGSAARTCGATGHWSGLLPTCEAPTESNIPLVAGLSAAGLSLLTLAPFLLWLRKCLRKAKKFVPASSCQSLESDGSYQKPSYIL

O=S(=O)(O)CCC(F)(F)C(F)(F)C(F)(F)C(F)(F)C(F)(F)C(F)(F)C(F)(F)C(F)(F)F
not listed: [15] | [16] | [17] | [18] | [19] | [20]
inactive: all other assays above

C=CC(=O)OCCC(F)(F)C(F)(F)C(F)(F)C(F)(F)F
active: [4] 30 µM and 32.6 µM | [10] 33.7 µM and 30 µM
not listed: [7] | [11] | [17] | [18] | [19] | [20]
inactive: all other assays above

OCC(F)(F)C(F)(F)C(F)(F)CO
inactive: [15] | [1] | [2] | [3] | [10] | [12] | [13]

CCOC(C=C(C)CCC=C(C)C)OCC
inactive: [1] | [2] | [9] | [16]
active: [15] 29.3 µM | [3] 34.5 µM | [4] 28.1 µM | [5] 15.3 µM | [10] 32.8 µM | [12] 32.1 µM | [13] 30.4 µM

Cc1cc(O)c(C(C)(C)C)cc1C(C)(C)C
active: [15] 4.12 µM | [3] 8.46 µM | [16] 2.58 µM | [10] 3.91 µM | [12] 4.59 µM | [13] 3.83 µM | [14] 3.17 µM
not listed: [1] | [4] | [6] | [9] | [11]
inactive: all other assays above

CN(C(=O)C(F)(F)C(F)(F)C(F)(F)F)[Si](C)(C)C
inactive: [1] | [2] | [3] | [18] | [4] | [5] | [6] | [20] | [10] | [12] | [13]

NC(=O)C(F)(F)C(F)(F)C(F)(F)C(F)(F)C(F)(F)C(F)(F)C(F)(F)F
active: [1] 86.9 µM
not listed: [2] | [4] | [9] | [11] | [14]
inactive: all other assays above

NCC(F)(F)C(F)(F)C(F)(F)C(F)(F)C(F)(F)C(F)(F)F
not listed: [4] | [6] | [7] | [9] | [15] | [19] | [20]
inactive: all other assays above

O=S(=O)(Cl)C(F)(F)C(F)(F)C(F)(F)C(F)(F)C(F)(F)C(F)(F)C(F)(F)C(F)(F)F
active: [5] 34.9 µM | [10] 46.5 µM and 39.2 µM | [13] 22.3 µM
inactive: [1] | [2] | [3] | [17] | [18] | [4] | [6] | [19] | [7] | [8] | [9] | [16] | [12] | [13]

NC(O)(C(F)(F)F)C(F)(F)F
inactive: [15] | [2] | [3] | [4] | [20] | [10] | [11] | [12] | [13]

CO[Si](C)(CCC(F)(F)C(F)(F)C(F)(F)C(F)(F)C(F)(F)C(F)(F)F)OC
not listed: [4] | [7] | [11] | [14] | [17] | [18]
inactive: all other assays above

COC(F)(C(F)F)C(F)(F)F (centres undefined)
not listed: [1] | [4] | [11] | [16] | [17] | [19]
inactive: all other assays above

C=C(C)C(=O)OCC(F)(F)C(F)(F)C(F)(F)C(F)F
not listed: [6] | [7] | [11] | [15] | [17] | [19] | [20]
inactive: all other assays above

C[C@]12CC[C@H]3C(=CCc4cc(O)ccc43)[C@@H]1CCC2=O
active: [4] 32.1 µM
not listed: [6] | [8] | [11] | [14] | [15] | [16]
inactive: all other assays above

CCN(CCO)S(=O)(=O)C(F)(F)C(F)(F)C(F)(F)C(F)(F)C(F)(F)C(F)(F)C(F)(F)C(F)(F)F
active: [15] 20.9 µM and 43.5 µM | [3] 50.8 µM and 9.21 µM | [4] 8.37 µM and 10.7 µM | [12] 23.1 µM and 9.73 µM | [14] 42.6 µM and 20.2 µM
not listed: [7] | [8] | [11] | [16] | [17] | [18]
inactive: all other assays above

O=C(O)C(F)(F)C(F)(F)C(F)(F)OC(F)(F)F
inactive: [15] | [3] | [17] | [5] | [8] | [10] | [11] | [12] | [13]
active: [1] 61.4 µM

CC1=CC2C3C=CC(C3)C2C1C (centres undefined)
inactive: [15] | [2] | [3] | [5] | [9] | [10] | [12] | [13]
active: [6] 0.387 µM
